Data on 26 compounds can be found in PubChem BioAssay.

The nature of experiment [1]: STAT1 signaling activators, confirmation, cell-based, HTS, luciferase reporter (AID 1262).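 Also: simple ratio to median IFN-gamma plus DMSO wells so 0% means no light.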 To be noted: NIH 3T3 STAT1-luciferase reporter, IFN-gamma potentiation, luminescence; at 5.7 µM; stronger effect = higher value; 100% = IFN-gamma EC80 alone, no compound.
Experiment [2] is described as follows: NF-kB reporter activators, TNF-alpha stimulated, counter-screen for STAT1 activator project, cell-based, HEK293T, luciferase luminescence (AID 1306;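 active = activation above the mean of solvent-only control wells plus 3 SD, set per campaign, cut at about 130% in these data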;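 also: TNF-alpha given at a submaximal dose yielding about 80% of full reporter signal; values are well signal over median control so 100% means no change and 0% no light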). To be noted: at 5.7 µM, stronger effect = higher value, 100% = TNF-alpha with vehicle only.
The target in experiment [3] is Signal transducer and activator of transcription 3 (Homo sapiens) (UniProt P40763). Kind of experiment: STAT3 reporter activation by STAT1 hits, confirmation, counter-screen for STAT1 activator project, U3A cells, luciferase, luminescence (AID 1316;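 active = activation above the solvent-only control well mean plus 3 SD, set per plate batch, cut at about 110% in these data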;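 also: 0% = no luminescence and 100% = median IL-6 plus DMSO wells; higher means more STAT3 reporter activation so hits are non-selective activators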). Particulars: IL-6, luminescence, at 5.7 µM, stronger effect = higher value, 100 = IL-6 alone, no compound effect, cells lack STAT1.

Experiment [4] addresses Sphingosine 1-phosphate receptor 4 (Homo sapiens) (UniProt O95977). Kind of experiment: S1P4 receptor antagonists, human, confirmation, cell-based (AID 1524; in the data active = inhibition above about 30%). Particulars: S1P4-expressing cell line, antagonist mode, reporter read-out; at 4.98 µM; stronger effect = higher value.
Experiment [5] has as its target Sphingosine 1-phosphate receptor 1 (Homo sapiens) (UniProt P21453). As to the kind of experiment: S1P1 receptor antagonists, human, counter-screen for S1P4 antagonist project, cell-based (AID 1564; in the data active = inhibition above about 40%;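 also: receptor stimulated with S1P near its EC80; 0% = agonist stimulated wells and 100% = vehicle only wells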). Particulars: cell-based S1P1 antagonist counterscreen, at 4.98 µM, stronger effect = higher value.
Experiment [6] in a line: KLF5 expression inhibitors, confirmation, DLD-1 cells, luminescence (AID 1834;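 active = inhibition above a set limit taken from the earlier primary screen, cut at about 63% in these data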;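 also: 0% = DMSO wells and 100% = LY294002 at 200 µM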). Particulars: DLD-1 KLF5 promoter firefly luciferase reporter, at 4 µM, stronger effect = higher value.
A short description of experiment [7]: cytotoxicity in rat IEC-6 cells, cytotoxicity control for KLF5 inhibitor project, cell-based, luminescence, triplicate (AID 1905; in the data active = inhibition above about 23%;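 also: cells exposed to compounds for 48 hours before viability read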). Particulars: IEC-6 rat intestinal cells, viability luminescence; at 4 µM; stronger effect = higher value.
The test system of experiment [8] is DAF-12 nuclear receptor (Heterodera glycines), GAL4-LBD fusion. As to the kind of experiment: H. glycines DAF-12 receptor agonists, confirmation, cell-based, luminescence, HEK293, GAL4-LBD fusion (AID 743050;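 active = mean activation over triplicate wells above the hit cutoff derived from the earlier primary screen, cut at about 11% in these data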;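 also: 0% = DMSO low control and 100% = 2 mM sodium butyrate high control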). To be noted: HEK293 GAL4-hgDAF12 luciferase reporter, agonist mode; at 6.8 µM; stronger effect = higher value; percent of butyrate response.
Experiment [9] addresses Oxysterols receptor LXR-beta (Homo sapiens) (UniProt P55055). As to the kind of experiment: LXR agonists, Gal4 luciferase reporter, confirmation, counter-screen for hgDAF-12 agonist project, cell-based, luminescence, HEK293, H. glycines campaign (AID 743051;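 active = mean activation of the triplicate above a set limit carried over from the primary screen, none filed active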). To be noted: 24 h, at 6.8 µM, stronger effect = higher value.
Experiment [10] shares this target. As to the kind of experiment: LXR agonists, Gal4 luciferase reporter, confirmation, counter-screen for hcDAF-12 agonist project, cell-based, luminescence, HEK293, H. contortus campaign (AID 743027;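 active = mean percent activation of the reporter above a cutoff set as the average over tested compounds plus their standard deviation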). Particulars: HEK293 Gal4-LXR tk-luc reporter, 24 h, at 6.8 µM, stronger effect = higher value, normalized: DMSO 0%, positive control 100%.
The test system of experiment [11] is Nuclear hormone receptor DAF-12 (Haemonchus contortus). As to the kind of experiment: H. contortus DAF-12 receptor agonists, confirmation, cell-based, luminescence, HEK293, lit1-tk-luc, triplicate (AID 743032;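 active = mean activation across triplicate tests above the threshold derived from the earlier primary screen, cut at about 5.5% in these data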;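 also: 0% = DMSO only wells and 100% = 3 µM Δ7-dafachronic acid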). Particulars: HEK293 hcDAF-12 lit1-tk-luc reporter, at 6.8 µM, stronger effect = higher value, % of Δ7-dafachronic acid response.
The nature of experiment [12]: STAT3 reporter inhibitors, retest of hits, confirmation, U3A cells, luciferase, luminescence (AID 1265;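 active = inhibition above the hit cutoff computed for the primary STAT3 screen, cut at about 44% in these data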;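 also: 0% = IL-6 plus DMSO and 100% = IL-6 plus nifuroxazide control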). Particulars: IL-6 STAT3 luciferase reporter, at 5.7 µM, stronger effect = higher value, cell line lacks STAT1.
A short description of experiment [13]: NF-kB reporter inhibitors in human cells, confirmation, counter-screen for STAT3 inhibitor project, cell-based, HEK293T, luciferase, TNF-alpha stimulus (AID 1308;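 active = inhibition above the mean of solvent-only control wells plus 3 SD, cutoff set per campaign, cut at about 13% in these data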;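 also: 0% = TNF-alpha with DMSO and 100% = TNF-alpha with MG high control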). To be noted: TNF-alpha induced, at 5.7 µM, stronger effect = higher value.
Experiment [14] is described as follows: STAT1 reporter inhibitors, IFN-gamma induced, confirmation, counter-screen for STAT3 inhibitor project, cell-based, NIH 3T3, luciferase luminescence (AID 1317;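 active = inhibition above the mean plus 3 SD of solvent-only control wells, limit set per screening run, cut at about 16% in these data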;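 also: 0% = DMSO with IFN-gamma and 100% = nifuroxazide control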). To be noted: NIH 3T3 STAT1-luciferase reporter, at 5.7 µM, stronger effect = higher value.
In experiment [15] the target is Neuropeptide Y receptor type 2 (Homo sapiens) (UniProt P49146). As to the kind of experiment: NPY-Y2 potentiators or agonists, confirmation, cell-based (AID 1539; in the data active = activation above about 33%). To be noted: cell-based NPY-Y2 potentiator/agonist assay; at 3.6 µM; stronger effect = higher value.
For experiment [16], the target named is Neuropeptide Y receptor type 1 (Homo sapiens) (UniProt P25929). As to the kind of experiment: NPY-Y1 potentiators or agonists, counter-screen for NPY-Y2 potentiator project, cell-based, fluorescence (AID 1651; in the data active = activation above about 45%;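 also: cells stimulated with submaximal NPY then isoproterenol with phosphodiesterase inhibitor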). To be noted: Y1 HEK293-CNG cells, membrane potential fluorescence; at 3.6 µM; stronger effect = higher value.
The target is the same in experiment [17]. As to the kind of experiment: NPY-Y1 direct agonists, selectivity assay for NPY-Y2 potentiator project, cell-based, fluorescence (AID 1702;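 active = activation above the mean of DMSO-only control wells plus 3 SD, cut at about 18% in these data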;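 also: cells stimulated with 1 µM isoproterenol plus the PDE inhibitor Ro 20-1724; 0% = isoproterenol with DMSO and no NPY and 100% = 40 nM NPY; Y1 agonists lower the membrane potential dye signal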). To be noted: HEK293 Y1-CNGC, membrane potential fluorescence, agonism; at 3.6 µM; stronger effect = higher value.
Experiment [18] can be described thus: CNGC cAMP sensor activity inhibitors, counter-screen for NPY-Y2 potentiator project, cell-based, HEK293-CNG parental, membrane potential fluorescence (AID 1703;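 active = inhibition above the control-well mean plus 3 SD of those wells, cut at about 22% in these data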;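 also: 0% = DMSO with isoproterenol and 100% = DMSO without isoproterenol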). To be noted: isoproterenol cAMP, at 3.6 µM, stronger effect = higher value.
Experiment [19] concerns the target Neuropeptide Y receptor type 2 (Homo sapiens) (UniProt P49146). As to the kind of experiment: NPY-Y2 direct agonists, counter-screen for NPY-Y2 potentiator project, cell-based, fluorescence (AID 1710;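 active = activation above the mean of solvent-only control wells plus 3 SD, cut at about 10% in these data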;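 also: cells stimulated by isoproterenol with no NPY added so direct agonism is tested; 0% = DMSO with isoproterenol alone and 100% = NPY at EC100 plus isoproterenol; agonism lowers probe fluorescence through less cAMP and CNG channel opening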). Particulars: HEK293 Y2/CNGC cells, membrane potential fluorescence, agonist mode; at 3.6 µM; stronger effect = higher value.

Some of the results follow. Unmarked numbers belong to inactive results. Calls of active or inactive are those of the source.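 The calls were made as follows, unless noted: active = activation above a set limit carried over from the earlier primary STAT1 screen (cut at about 140% in these data); inactive = the rest.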

Chain of Oxysterols receptor LXR-beta (Homo sapiens) (P55055 whole entry, looked up, the tested form may be a part): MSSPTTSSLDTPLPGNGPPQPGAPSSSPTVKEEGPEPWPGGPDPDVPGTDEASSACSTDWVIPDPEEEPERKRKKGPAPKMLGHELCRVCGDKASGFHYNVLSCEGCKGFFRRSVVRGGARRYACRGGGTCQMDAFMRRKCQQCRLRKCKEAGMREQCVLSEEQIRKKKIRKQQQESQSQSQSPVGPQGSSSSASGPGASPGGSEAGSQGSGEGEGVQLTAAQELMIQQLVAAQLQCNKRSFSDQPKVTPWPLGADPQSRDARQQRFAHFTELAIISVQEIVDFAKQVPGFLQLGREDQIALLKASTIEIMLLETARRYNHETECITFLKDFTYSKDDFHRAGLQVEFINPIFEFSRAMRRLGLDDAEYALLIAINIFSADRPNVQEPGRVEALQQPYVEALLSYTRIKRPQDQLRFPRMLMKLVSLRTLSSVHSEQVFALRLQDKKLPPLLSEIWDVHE
Chain of Neuropeptide Y receptor type 1 (Homo sapiens) (P25929 whole entry, looked up): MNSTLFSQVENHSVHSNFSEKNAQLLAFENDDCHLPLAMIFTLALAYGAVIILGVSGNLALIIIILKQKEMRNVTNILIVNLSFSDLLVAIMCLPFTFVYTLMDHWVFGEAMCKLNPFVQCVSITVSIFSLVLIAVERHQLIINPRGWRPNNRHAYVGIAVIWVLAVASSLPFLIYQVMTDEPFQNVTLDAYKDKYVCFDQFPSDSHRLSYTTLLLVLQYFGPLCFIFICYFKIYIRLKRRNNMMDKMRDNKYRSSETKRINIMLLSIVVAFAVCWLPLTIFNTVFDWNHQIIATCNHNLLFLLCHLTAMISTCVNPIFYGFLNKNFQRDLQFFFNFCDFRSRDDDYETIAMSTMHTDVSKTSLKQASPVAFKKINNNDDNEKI
Chain of Neuropeptide Y receptor type 2 (Homo sapiens) (P49146 whole entry, looked up): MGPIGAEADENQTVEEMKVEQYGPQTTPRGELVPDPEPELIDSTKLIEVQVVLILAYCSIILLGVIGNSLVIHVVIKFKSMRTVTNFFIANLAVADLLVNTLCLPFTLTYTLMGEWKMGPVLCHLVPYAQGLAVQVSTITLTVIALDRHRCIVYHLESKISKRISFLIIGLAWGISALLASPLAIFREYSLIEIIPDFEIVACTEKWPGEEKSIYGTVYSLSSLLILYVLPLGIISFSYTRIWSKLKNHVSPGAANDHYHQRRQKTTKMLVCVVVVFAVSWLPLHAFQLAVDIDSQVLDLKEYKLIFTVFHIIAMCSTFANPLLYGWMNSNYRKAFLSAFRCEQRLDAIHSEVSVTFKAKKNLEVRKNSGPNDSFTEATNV
Chain of Sphingosine 1-phosphate receptor 1 (Homo sapiens) (P21453 whole entry, looked up): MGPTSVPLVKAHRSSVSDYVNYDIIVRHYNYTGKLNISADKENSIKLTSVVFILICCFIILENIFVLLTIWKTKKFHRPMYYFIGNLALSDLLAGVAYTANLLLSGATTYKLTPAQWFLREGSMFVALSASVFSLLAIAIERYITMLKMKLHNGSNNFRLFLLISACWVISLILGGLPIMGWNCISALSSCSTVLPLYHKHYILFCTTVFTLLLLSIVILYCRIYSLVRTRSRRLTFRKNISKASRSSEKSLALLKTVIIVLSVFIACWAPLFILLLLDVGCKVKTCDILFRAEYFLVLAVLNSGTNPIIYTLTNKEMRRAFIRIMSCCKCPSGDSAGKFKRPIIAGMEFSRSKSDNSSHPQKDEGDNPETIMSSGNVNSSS
Chain of Sphingosine 1-phosphate receptor 4 (Homo sapiens) (O95977 whole entry, looked up): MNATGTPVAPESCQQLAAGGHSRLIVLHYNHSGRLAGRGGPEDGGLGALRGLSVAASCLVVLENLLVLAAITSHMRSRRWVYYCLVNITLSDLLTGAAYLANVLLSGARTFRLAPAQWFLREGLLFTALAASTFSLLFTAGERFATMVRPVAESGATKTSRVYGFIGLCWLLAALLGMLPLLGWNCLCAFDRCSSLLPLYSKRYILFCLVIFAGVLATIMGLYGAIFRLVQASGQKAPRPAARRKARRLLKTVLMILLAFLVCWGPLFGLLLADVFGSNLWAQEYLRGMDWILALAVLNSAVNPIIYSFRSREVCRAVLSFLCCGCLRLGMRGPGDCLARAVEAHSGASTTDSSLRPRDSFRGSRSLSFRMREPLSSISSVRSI

On to `Nc1ncc(-c2cc3ccccc3oc2=O)s1`, for which the activation (% of control) in experiment [1] was 184% (active); in experiment [2] it was 124%; in [3], 110%.
As to `COc1ccc(/C=N/Nc2nc3ccccc3c(=O)[nH]2)cc1`, the activation (% of control) is 169% (active) in [1], 119% in experiment [2] and 102% in experiment [3].
On the same counts, the results for `OCCCN1c2ccccc2Nc2nnc(-c3ccccc3)cc21` are 177% (active), 132% and 102%.
As to `O=C(Nc1ccc(Cl)cn1)c1cnn2cccnc12`, the activation (% of control) in [1] was 171% (active); in experiment [2], 128%; in [3], 111% (active).
For `COc1ccccc1-c1cc(C(=O)N2CCCCC2)no1`, the activation (% of control) in [1] is 204% (active); in [2], 137% (active); in experiment [3], 116% (active).
On to `CCC(=O)NC(=Nc1nc2ccccc2s1)NC(=O)CC`, for which the activation (% of control) was 216% (active) in experiment [1], 138% (active) in [2] and 112% (active) in experiment [3].
On to `COc1ccc(NC(=O)/C(Cl)=C(/Cl)S(=O)Cc2ccc(C)cc2)cn1` (configuration not stated), for which the activation (% of control) in experiment [1] is 324% (active); in experiment [2] it was 51.5%; in [3] it was 103%. Also, the inhibition is 121% (active) in experiment [4], 117% (active) in experiment [5], 109% (active) in [6] and 87% (active) in experiment [7].
With `Cc1nn(-c2ccc([N+](=O)[O-])cc2)c(N)c1-c1ccccc1`, the activation (% of control) was 207% (active) in experiment [1], 145% (active) in [2] and 126% (active) in experiment [3]. In addition, the activation in experiment [8] is 16.4% (active); in [9], 0.83%.
For `Cc1ccc(NC(=O)c2csc3c2CCCC3)cc1`, the activation (% of control) in [1] is 202% (active); in experiment [2], 140% (active); in experiment [3], 111% (active). For the same compound, the activation in experiment [10] is 1.06%; in [11] it was 6.25% (active); in [8], 17.6% (active); in experiment [9], 0.8%.
In the case of `CC1CN/C(=C\C(=O)c2ccc(Br)cc2)C(=O)N1` (configuration not stated), the activation (% of control) in experiment [1] was 250% (active); in experiment [2], 117%; in [3], 87.3%.
As to `c1ccc(Nc2nc(-c3ccncc3)cs2)nc1`, the activation (% of control) in experiment [1] is 243% (active); in [2], 126%; in experiment [3] it was 126% (active). Further, the activation in [10] is 1.73%; in experiment [11] it was 8.34% (active); in experiment [8], 16.8% (active); in [9] it was 0.86%.
For the compound `CCSc1nnc(NC(=O)c2ccc(C)cc2)s1`, the inhibition in experiment [12] was 21.2%; in experiment [13] it was -24.2%; in [14], -63%; in experiment [18] it was -0.46%. The activation in experiment [15] was -4.89%; in experiment [16], -0.65%; in [17], -1.02%; in [19], -10.9%; in experiment [8], 17.3% (active); in experiment [9] it was 0.93%.
With `O=C(Nc1cccnc1)c1noc2c1CCCCC2`, the inhibition is 16.7% in [12], -24.9% in experiment [13] and -46.6% in [14].
On the same counts, the results for `CCCCCc1ccc(-c2ccc(C(=O)O)cc2)nc1` are 22.4%, -6.17% and -71.4%.
On to `Cc1cc(NC(=O)c2cc(-c3cccs3)on2)nn1Cc1ccc(Cl)cc1`, for which the inhibition is 46.6% (active) in [12], 8.43% in experiment [13] and 0.57% in experiment [14].
Consider `CCN(CC)c1ccc(/C=N/Nc2nc(C)cc(=O)[nH]2)cc1`, for which the inhibition was 37.2% in [12], -2% in experiment [13] and -4.6% in experiment [14].
On to `CC(=O)c1sc(N/N=C/c2ccc(C(C)C)cc2)nc1C`, for which the activation (% of control) in [1] is 187% (active); in [2] it was 133% (active); in experiment [3], 110%. Also, the activation in experiment [8] is 11.8% (active); in [9] it was 0.5%.
`CC(C)(C)C(=O)c1cnc(Nc2ccccc2)s1`: the activation (% of control) in experiment [1] was 164% (active); in [2], 121%; in experiment [3] it was 105%. For the same compound, the activation was 13.6% (active) in [8] and 0.48% in experiment [9].
Take `Cn1c(SCC(=O)N2CCCc3ccccc32)nc2ccccc2c1=O`: the inhibition in experiment [12] is 49.3% (active); in experiment [13], 13.7% (active); in experiment [14], 22.5% (active).
Take `Cc1ccc2nc(-c3ccc(NC(=O)c4cccnc4)cc3)oc2c1`: the inhibition is 31.7% in [12], -25.2% in experiment [13] and -38.3% in experiment [14].
On the same counts, the results for `Cc1ccc(-c2cn3cc([N+](=O)[O-])ccc3n2)cc1` are 60.3% (active), -3.2% and -77%.
As for `Cc1nc(-c2ccc(NC(=O)c3cccs3)cc2)cs1`, the inhibition was 27.5% in experiment [12], -26.7% in experiment [13] and -111% in [14].
Take `CCOc1cccc(/C=C/c2ccc3ccccc3n2)c1OC(C)=O`: the inhibition is -2.03% in experiment [12], -34.1% in experiment [13] and -15.3% in [14].
For the compound `O=C(NCCCn1ccnc1)c1cc(-c2ccccc2)on1`, the activation (% of control) in [1] is 173% (active); in [2] it was 165% (active); in experiment [3], 132% (active). The figures for the activation in experiment [8] and in experiment [9] were 57.6% (active) and 0.27%, respectively.
On the same counts, the results for `COc1ccc(-c2csc(-c3cccs3)n2)cc1OC` are 179% (active), 136% (active), 114% (active), 9.44% and 0.79%.
As to `O=c1c2c(nc3n1CCCCC3)sc1c(O)cccc12`, the inhibition was 45.2% (active) in [12], -0.37% in experiment [13] and 3.33% in experiment [14].
